# Results published in PubChem BioAssay (EPA / NIEHS).
# Results filed as inconclusive are left out. Activity calls are given as the source filed them. Rule for the calls, unless noted: active = hit-call score of the fitted dose curve at least 0.9, where 1 is the maximum; inconclusive = response in the unintended direction; inactive = score below 0.9.
# Experiments:
# [1] = molecular target: Cellular tumor antigen p53 (Homo sapiens) (UniProt P04637); experiment: TOX21_p53_BLA_p2_ratio: Tox21 HCT-116 p53 Agonism Beta-lactamase Assay, Ratio, Phase 2 (AID 2283592)
# Summary of the method: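 HCT116 cells carrying a p53-responsive beta-lactamase reporter were plated, incubated 5 h at 37C, then dosed with compounds in DMSO (217-fold dilution) for 16 h. CCF4-AM substrate was added for 2 h at room temperature; the 460/530 nm emission ratio gave gain-of-signal activity relative to DMSO.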
# [2] = TOX21_p53_BLA_p3_viability: Viability Assessment in the Tox21 HCT-116 p53 Agonism Beta-lactamase Assay, Phase 3 (AID 2283593);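 note: cells exposed to compound for 16 h before reading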
# Summary of the method: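 Cellular ATP was quantified by CellTiter-Glo luminescence, read after 30 min at room temperature. Beforehand, HCT116 cells (4000/well) received compound 5 h post-seeding, 217-fold diluted from DMSO, then incubated 16 h at 37C.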
# [3] = molecular target: Cellular tumor antigen p53 (Homo sapiens) (UniProt P04637); experiment: TOX21_p53_BLA_p3_ratio: Tox21 HCT-116 p53 Agonism Beta-lactamase Assay, Ratio, Phase 3 (AID 2283596)
# Summary of the method: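 HCT116 p53-bla cells (4000/well) given compound in DMSO (217-fold dilution) after 5 h, incubated 16 h at 37C. CCF4-AM substrate 2 h at room temperature; 460/530 nm emission ratio, gain fitted against DMSO.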
# [4] = TOX21_p53_BLA_p4_viability: Viability Assessment in the Tox21 HCT-116 p53 Agonism Beta-lactamase Assay, Phase 4 (AID 2283597);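 note: hits lower the luminescence signal meaning cytotoxicity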
# Summary of the method: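 HCT116 p53-bla cells (4000/well) rested 5 h at 37C, then received compounds in DMSO (217-fold dilution) for 16 h at 37C, 5% CO2. CellTiter-Glo was added after the CCF4-AM read, and luminescence was read after 30 min at room temperature.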
# [5] = molecular target: Cellular tumor antigen p53 (Homo sapiens) (UniProt P04637); experiment: TOX21_p53_BLA_p5_ratio: Tox21 HCT-116 p53 Agonism Beta-lactamase Assay, Ratio, Phase 5 (AID 2283599)
# Summary of the method: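 Beta-lactamase reporter ratio (blue 460 nm over green 530 nm, 405 nm excitation) after 2 h CCF4-AM loading, in HCT-116 cells exposed 16 h at 37 C to compounds pinned at 217-fold dilution. Increases relative to DMSO baseline scored.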
# [6] = molecular target: Cellular tumor antigen p53 (Homo sapiens) (UniProt P04637); experiment: TOX21_p53_BLA_p4_ratio: Tox21 HCT-116 p53 Agonism Beta-lactamase Assay, Ratio, Phase 4 (AID 2283601)
# Summary of the method: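 Signal is the blue/green (460nm/530nm) ratio of cleaved versus uncleaved CCF4-AM substrate, read after 2 h substrate loading. Cells were HCT116 carrying the p53-responsive beta-lactamase reporter, dosed 16 h at 37C, 5% CO2; CellTiter-Glo measured in parallel.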
# [7] = TOX21_p53_BLA_p5_viability: Viability Assessment in the Tox21 HCT-116 p53 Agonism Beta-lactamase Assay, Phase 5 (AID 2283600)
# Summary of the method: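 Cells were plated at 4000/well, rested 5 h at 37C, then given compounds in DMSO (217-fold dilution) for 16 h at 37C, 5% CO2. Following the CCF4-AM beta-lactamase read, CellTiter-Glo was added and luminescence was read after 30 min at room temperature.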
# [8] = system: Thyroperoxidase (TPO), gene 54314; experiment: CCTE_Simmons_AUR_rTPO: CCTE's Amplex UltraRed Assay for Thyroperoxidase (TPO) Inhibition, Simmons Lab (AID 2283662);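 note: potency for loss of signal meaning inhibition of peroxidase activity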
# Summary of the method: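 Endpoint is decreased Amplex UltraRed fluorescence after a 30-min, 37C reaction of rat thyroid microsomes with 300 uM H2O2. Eight test concentrations (5 nM–87.5 uM final) in 0.5% DMSO, three biological replicates each.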
# [9] = CCTE_Simmons_CellTiterGLO_HEK293T: Viability Assessment in CCTE's Assays for Thyroperoxidase (TPO) Inhibition, Simmons Lab (AID 2283665);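 for AC50: cells exposed to compound for 24 h before readout; actives reduce ATP signal below DMSO vehicle meaning cytotoxicity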
# Summary of the method: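 HEK293T cells in DMEM with 1% FBS were dosed with 8 concentrations (5 nM–87.5 uM final, 0.5% DMSO) for 24 hr at 37C; ATP content was read by CellTiter-Glo luminescence, loss-of-signal versus DMSO, three biological replicates.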
# [10] = molecular target: Luciferin 4-monooxygenase (Photinus pyralis) (UniProt P08659); experiment: CCTE_Simmons_QuantiLum_inhib_2: CCTE's Firefly Luciferase Inhibition Assay, Simmons Lab (AID 2283767);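 for AC50: potency for inhibitors that lower luciferase luminescence relative to DMSO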
# Summary of the method: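 Recombinant firefly luciferase (5 ng/well, 200 mM potassium phosphate with 1 mg/ml BSA) was exposed to 8 concentrations from 5 nM to 87.5 uM (final, 0.5% DMSO) for 30 min at 37C in the dark. Loss of luminescence versus DMSO was read after injecting D-luciferin/ATP-analogue reagent.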
# [11] = ACEA_AR_agonist_AUC_viability: ACEA Biosciences xCELLigence Real-Time Cell Analysis on Androgen Receptor Agonism for Viability (AID 2283775);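 for AC50: viability read 80 hours after compound addition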
# Summary of the method: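 Read-out is area under the impedance curve at 80 h post-dose in 22Rv1 cells, with DMSO as baseline and signal loss taken as reduced viability. Compounds ran in duplicate from 100 uM final.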
# [12] = ACEA_AR_antagonist_AUC_viability: ACEA Biosciences xCELLigence Real-Time Cell Analysis on Androgen Receptor Antagonism for Viability (AID 2283776);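 note: 22Rv1 human prostate cancer cells growing on impedance electrode plates; area under impedance growth curve at 80 h after dosing as viability; hits lower the growth signal relative to DMSO meaning cytotoxicity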
# Summary of the method: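 Viability endpoint from label-free cell-index monitoring: 22Rv1 cultures treated with an eight-point 1:4 dilution series starting at 100 uM final, AUC at 80 h fitted against DMSO.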
# [13] = CEETOX_H295R_MTT_cell_viability: Viability Assessment in the CeeTox HT-H295R MTT Assay (AID 2283718; active = hit-call score of the fitted dose curve at least 0.9, where 1 is the maximum; inactive = score below 0.9)
# Summary of the method: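 MTT reduction (0.5 mg/ml, 4 h at 37 C; absorbance at 570 and 650 nm) gave viability as background-corrected percent change versus controls. H295R cells had 48 h forskolin (10 uM) prestimulation, then 48 h chemical exposure at 0.1% DMSO.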
# Luciferin 4-monooxygenase (Photinus pyralis), sequence (P08659 whole entry, looked up): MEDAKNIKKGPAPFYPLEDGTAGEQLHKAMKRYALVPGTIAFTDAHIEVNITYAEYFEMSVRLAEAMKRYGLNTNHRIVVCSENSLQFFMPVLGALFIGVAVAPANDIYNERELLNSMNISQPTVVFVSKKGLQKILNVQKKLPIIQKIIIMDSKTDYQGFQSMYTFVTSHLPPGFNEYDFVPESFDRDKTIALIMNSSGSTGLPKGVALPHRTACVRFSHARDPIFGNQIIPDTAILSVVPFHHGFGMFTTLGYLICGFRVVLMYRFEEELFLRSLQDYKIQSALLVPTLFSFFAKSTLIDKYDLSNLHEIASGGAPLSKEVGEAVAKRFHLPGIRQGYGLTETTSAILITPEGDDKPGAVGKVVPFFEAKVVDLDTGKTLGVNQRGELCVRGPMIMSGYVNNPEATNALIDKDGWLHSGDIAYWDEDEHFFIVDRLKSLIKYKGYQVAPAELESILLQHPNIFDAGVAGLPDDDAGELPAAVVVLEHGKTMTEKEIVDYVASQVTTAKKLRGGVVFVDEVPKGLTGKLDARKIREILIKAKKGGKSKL
# Cellular tumor antigen p53 (Homo sapiens), sequence (P04637 whole entry, looked up): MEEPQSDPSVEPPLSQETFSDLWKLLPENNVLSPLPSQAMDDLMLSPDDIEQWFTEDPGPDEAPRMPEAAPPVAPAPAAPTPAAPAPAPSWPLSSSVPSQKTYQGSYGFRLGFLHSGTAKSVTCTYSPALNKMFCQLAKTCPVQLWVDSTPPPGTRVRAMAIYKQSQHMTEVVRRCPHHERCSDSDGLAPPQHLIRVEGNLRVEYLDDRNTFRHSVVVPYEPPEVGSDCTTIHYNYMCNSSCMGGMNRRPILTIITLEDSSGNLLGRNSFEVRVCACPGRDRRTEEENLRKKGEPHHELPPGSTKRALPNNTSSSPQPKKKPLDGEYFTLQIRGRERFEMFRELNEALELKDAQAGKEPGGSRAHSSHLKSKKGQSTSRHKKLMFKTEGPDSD
smiles,measurement,setting,value
COc1ccc(C(Cl)=C(c2ccc(OC)cc2)c2ccc(OC)cc2)cc1,outcome,[1],inactive
same,outcome,[2],inactive
same,outcome,[3],inactive
same,outcome,[4],inactive
same,outcome,[5],inactive
same,outcome,[6],inactive
CCN(CCC#N)c1ccc(N=Nc2c(Cl)cc([N+](=O)[O-])cc2Cl)cc1,outcome,[1],inactive
same,outcome,[2],inactive
same,outcome,[3],inactive
same,outcome,[4],inactive
same,outcome,[5],inactive
same,outcome,[7],inactive
same,outcome,[6],inactive
same,AC50,[8],37.9 µM (active)
same,AC50,[9],41.8 µM (active)
same,AC50,[10],53.8 µM (active)
same,AC50,[11],3.43 µM (active)
same,AC50,[12],3.41 µM (active)
CC(C)(C)C(=O)C=Cc1ccc(Cl)cc1,outcome,[1],inactive
same,outcome,[2],inactive
same,outcome,[3],inactive
same,outcome,[4],inactive
same,outcome,[5],inactive
same,outcome,[6],inactive
CCCOC(=O)CCCCC(=O)OCCC,outcome,[1],inactive
same,outcome,[2],inactive
same,outcome,[3],inactive
same,outcome,[4],inactive
same,outcome,[6],inactive
CC(C)=CCC[C@H](C)CCO,outcome,[1],inactive
same,outcome,[2],inactive
same,outcome,[3],inactive
same,outcome,[4],inactive
same,outcome,[7],inactive
same,outcome,[11],inactive
same,outcome,[12],inactive
Cc1cccc(C(=O)O)c1,outcome,[1],inactive
same,outcome,[2],inactive
same,outcome,[3],inactive
same,outcome,[4],inactive
same,outcome,[5],inactive
same,outcome,[6],inactive
CCCCCCC(O)CO (stereo not drawn),outcome,[1],inactive
same,outcome,[2],inactive
same,outcome,[3],inactive
same,outcome,[4],inactive
same,outcome,[5],inactive
same,outcome,[6],inactive
CCCCCCC1(C)CCC(=O)O1 (stereo not drawn),outcome,[1],inactive
same,outcome,[2],inactive
same,outcome,[3],inactive
same,outcome,[4],inactive
same,outcome,[6],inactive
same,AC50,[11],1.1 µM (active)
same,outcome,[12],inactive
CC1OC1C1CCC2(C)OC2C1 (stereo not drawn),outcome,[1],inactive
same,outcome,[2],inactive
same,outcome,[3],inactive
same,outcome,[4],inactive
same,outcome,[5],inactive
same,outcome,[6],inactive
O=C(C=Cc1ccccc1)OCc1ccccc1,outcome,[1],inactive
same,outcome,[2],inactive
same,outcome,[3],inactive
same,outcome,[4],inactive
same,outcome,[5],inactive
same,outcome,[7],inactive
same,outcome,[6],inactive
same,outcome,[13],inactive
same,outcome,[12],inactive
C=C1C2CCC(C2)C1(C)C (stereo not drawn),outcome,[1],inactive
same,outcome,[2],inactive
same,outcome,[3],inactive
same,outcome,[4],inactive
same,outcome,[5],inactive
same,outcome,[6],inactive
same,outcome,[11],inactive
CC(=O)OC(C)C,outcome,[1],inactive
same,outcome,[2],inactive
same,outcome,[3],inactive
same,outcome,[4],inactive
same,outcome,[5],inactive
same,outcome,[6],inactive
same,outcome,[11],inactive
same,outcome,[12],inactive
C=C[Si](OC(C)=O)(OC(C)=O)OC(C)=O,outcome,[1],inactive
same,outcome,[2],inactive
same,outcome,[3],inactive
same,outcome,[5],inactive
same,outcome,[7],inactive
same,outcome,[6],inactive
CCCCOCCOC(=O)COc1nc(Cl)c(Cl)cc1Cl,outcome,[1],inactive
same,outcome,[2],inactive
same,outcome,[3],inactive
same,outcome,[4],inactive
same,outcome,[5],inactive
same,outcome,[7],inactive
same,outcome,[6],inactive
same,outcome,[11],inactive
O=c1cc[nH]c(=S)[nH]1,outcome,[1],inactive
same,outcome,[2],inactive
same,outcome,[3],inactive
same,outcome,[4],inactive
same,outcome,[5],inactive
same,outcome,[6],inactive
Cc1cc(C)c(C)c(C)c1,outcome,[1],inactive
same,outcome,[2],inactive
same,outcome,[3],inactive
same,outcome,[4],inactive
same,outcome,[5],inactive
same,outcome,[6],inactive
C=C[C@](C)(O)CC[C@@H]1[C@@]2(C)CCCC(C)(C)[C@@H]2CC[C@@]1(C)O,AC50,[1],86 µM (active)
same,AC50,[2],64.6 µM (active)
same,AC50,[3],85.2 µM (active)
same,AC50,[4],15.8 µM (active)
same,AC50,[5],87.1 µM (active)
same,outcome,[6],inactive
CC(C)c1ccc2c(C(C)C)cc(C(C)C)c(S(=O)(=O)O)c2c1,outcome,[1],inactive
same,outcome,[2],inactive
same,outcome,[3],inactive
same,AC50,[4],89.7 µM (active)
same,outcome,[5],inactive
same,outcome,[7],inactive
same,outcome,[6],inactive
same,outcome,[11],inactive
Nc1ccc(-c2ccc(F)cc2)cc1,outcome,[1],inactive
same,outcome,[2],inactive
same,outcome,[3],inactive
same,outcome,[4],inactive
same,outcome,[5],inactive
same,outcome,[6],inactive
O=C1c2ccccc2C(=O)C1c1nc2ccccc2c(Br)c1O,outcome,[1],inactive
same,outcome,[2],inactive
same,outcome,[4],inactive
same,outcome,[7],inactive
same,outcome,[6],inactive
O=CN1CCCCC1,outcome,[1],inactive
same,outcome,[2],inactive
same,outcome,[3],inactive
same,outcome,[5],inactive
same,outcome,[7],inactive
same,outcome,[6],inactive
O=C(O)CCCCCCCCCC(=O)O,outcome,[1],inactive
same,outcome,[2],inactive
same,outcome,[3],inactive
same,outcome,[5],inactive
same,outcome,[6],inactive
C=C(C)[C@@H]1CCC2=CCC[C@@H](C)[C@]2(C)C1,outcome,[1],inactive
same,outcome,[2],inactive
same,outcome,[4],inactive
same,outcome,[5],inactive
same,outcome,[6],inactive
CC1=Nc2ccc3ccccc3c2C1(C)C,outcome,[1],inactive
same,outcome,[2],inactive
same,outcome,[3],inactive
same,outcome,[5],inactive
same,outcome,[7],inactive
same,outcome,[6],inactive
C1=Cc2ccccc2C1,outcome,[1],inactive
same,outcome,[2],inactive
same,outcome,[4],inactive
same,outcome,[7],inactive
same,AC50,[8],43.6 µM (active)
same,outcome,[10],inactive
same,outcome,[11],inactive
same,outcome,[12],inactive
O=S(=O)(O)c1ccccc1C=Cc1ccc(-c2ccc(C=Cc3ccccc3S(=O)(=O)O)cc2)cc1,outcome,[1],inactive
same,outcome,[2],inactive
same,outcome,[3],inactive
same,AC50,[5],11.4 µM (active)
same,outcome,[7],inactive
same,AC50,[6],11.4 µM (active)
same,AC50,[8],44.4 µM (active)
same,outcome,[9],inactive
same,outcome,[10],inactive
same,outcome,[12],inactive
C=CC(=O)OCCOC(=O)C=C,outcome,[1],inactive
same,outcome,[2],inactive
same,outcome,[3],inactive
same,outcome,[5],inactive
same,outcome,[7],inactive
same,outcome,[6],inactive
CCOC(=O)Cc1cccc2ccccc12,outcome,[1],inactive
same,outcome,[2],inactive
same,outcome,[4],inactive
same,outcome,[5],inactive
same,outcome,[6],inactive
same,outcome,[13],inactive
O=C1C(N(CO)C(=O)NCO)N(CO)C(=O)N1CO (stereo not drawn),outcome,[1],inactive
same,outcome,[2],inactive
same,outcome,[3],inactive
same,outcome,[7],inactive
same,outcome,[11],inactive
